According to PubChem BioAssay (Tox21):
Records with an inconclusive call do not appear. Active and inactive are the calls of the source. Calls follow the shape of the dose curve; as a rule, active = well fitted curve in the direction sought with a large enough effect in the repeat runs; inconclusive = weak or mixed curves; inactive = no such curve, though single readings can be large; an effect the other way counts as inactive or inconclusive.

Tests used:
[1] = qHTS RealTime-Glo MT Cell Viability Assay in HepG2 cells - 40 hour (AID 1224870); also: nearly all actives have a fitted effect of over 50% in size; also: potency is read from the fitted curve at half-maximal effect
How it was run: (§1)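 HepG2 cells (600/well) mixed with RealTime-Glo MT reagent, settled 5 h at 37 C/5% CO2 before compound addition. Nonlytic NanoLuc luminescence from viable-cell prosubstrate reduction read repeatedly during 40 h treatment at 37 C.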

[2] = A CellTox Green Cytotoxicity Assay to monitor cytotoxicity in HEK293 cells - 40 hour (AID 1224871); also: nearly all actives have a fitted effect of over 45% in size
How it was run: (§2)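 HEK293 cells, 600/well, were preincubated 5 hours and then exposed to compounds at 37 C for up to 40 hours. A cell-impermeant cyanine dye staining dead-cell DNA was read by fluorescence at 0, 8, 16, 24, 32 and 40 h time points.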

[3] = qHTS RealTime-Glo MT Cell Viability Assay in HepG2 cells - 8 hour (AID 1224873); also: nearly all actives have a fitted effect of over 55% in size
How it was run: as §1

[4] = qHTS RealTime-Glo MT Cell Viability Assay in HEK293 cells - 40 hour (AID 1224874); conditions: RealTime-Glo luminescence; max response: stronger effect = lower value; also: nearly all actives have a fitted effect of over 50% in size
How it was run: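 600 cells/well were plated with the nonlytic NanoLuc/prosubstrate reagent, pre-incubated 5 h, then given 23 nL of compound in DMSO. Incubation at 37 C for 40 h, with luminescence from viable-cell-reduced substrate read repeatedly from 0 h.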

[5] = A CellTox Green Cytotoxicity Assay to monitor cytotoxicity in HEK293 cells - 24 hour (AID 1224875); also: series mostly up to about 77 µM; nearly all actives have a fitted effect of over 45% in size
How it was run: as §2

[6] = A CellTox Green Cytotoxicity Assay to monitor cytotoxicity in HepG2 cells - 16 hour (AID 1224876); also: nearly all actives have a fitted effect of over 45% in size
How it was run: (§3)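 HepG2 cells, 600/well, preincubated 5 h with CellTox Green dye, then exposed to Tox21 compounds in DMSO at 37 C for up to 40 h. Dead-cell DNA fluorescence read at the indicated time point.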

[7] = qHTS RealTime-Glo MT Cell Viability Assay in HepG2 cells - 32 hour (AID 1224877); also: nearly all actives have a fitted effect of over 55% in size
How it was run: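 Viability was tracked continuously by NanoLuc luminescence from prosubstrate reduced by living HepG2 cells, at successive time points over 40 h of compound exposure. Cells with reagent were preincubated 5 h at 37 °C before compound addition.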

[8] = qHTS RealTime-Glo MT Cell Viability Assay in HEK293 cells - 16 hour (AID 1224872); also: top concentration of the series differs between compounds; nearly all actives have a fitted effect of over 50% in size
How it was run: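 Viability tracked continuously by luminescence as live cells reduce a prosubstrate for NanoLuc; HEK293 cells preincubated 5 h, compound-treated at 37 C, and read at 0, 8, 16, 24, 32 and 40 h.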

[9] = A CellTox Green Cytotoxicity Assay to monitor cytotoxicity in HepG2 cells - 24 hour (AID 1224878); also: nearly all actives have a fitted effect of over 45% in size
How it was run: as §3

[10] = A CellTox Green Cytotoxicity Assay to monitor cytotoxicity in HepG2 cells - 40 hour (AID 1224879); also: nearly all actives have a fitted effect of over 40% in size
How it was run: as §3
% is scaled to controls: 0 for no effect and ±100 for the full control effect.

CC(C)=CCC/C(C)=C/C(=O)O
inactive: Potency [1] | Potency [2] | outcome [3] | max response [4] 0.0826% | Potency [5] | Potency [6] | Potency [7]

Cc1ccccc1C(=O)O
inactive: Potency [1] | Potency [2] | outcome [3] | max response [4] -0.805% | Potency [5] | Potency [6] | Potency [7]

COc1ccc(N=[N+]([O-])c2ccc(OC)cc2)cc1
inactive: Potency [1] | Potency [2] | Potency [8] | Potency [5] | Potency [6] | Potency [7] | Potency [9] | Potency [10]

NCCNC(=O)c1ccc(Cl)cn1
inactive: Potency [1] | Potency [2] | Potency [8] | max response [4] 0.469% | Potency [5] | Potency [6] | Potency [9] | Potency [10]

CCc1cc(S(=O)(=O)O)c2cc(C(C)C)cccc1-2
inactive: Potency [1] | Potency [2] | Potency [8] | max response [4] 7.39% | Potency [5] | Potency [6] | Potency [9]

Cc1c(F)cc2c(=O)c(C(=O)O)cn3c2c1CCC3C (stereo not drawn)
inactive: Potency [1] | Potency [2] | outcome [3] | max response [4] -0.802% | Potency [5] | Potency [6] | Potency [7] | Potency [9]

FC(F)(F)C(F)(F)C(F)(F)C(F)(F)C(F)(F)C(F)(F)C(F)(F)C(F)(F)C(F)(F)C(F)(F)F
inactive: activity change, negative = cytotoxic [1] -1.18% [at 6.97 µM] | cytotoxicity increase [2] -18% [at 6.97 µM] | activity change, negative = cytotoxicity [8] -4.72% [at 6.97 µM] | max response [4] -1.44% | activity change [5] -7.77% [at 6.97 µM, stronger effect = higher value] | cytotoxicity increase [6] 1.39% [at 6.97 µM] | cytotoxicity [9] 4.69% [at 6.97 µM] | cytotoxicity increase [10] 1.66% [at 6.97 µM]

Nc1nc(F)nc2c1ncn2[C@@H]1O[C@H](CO)[C@@H](O)[C@@H]1O
inactive: Potency [1] | Potency [2] | Potency [8] | max response [4] -1.6% | Potency [5] | Potency [6] | Potency [9] | Potency [10]

CC(=O)NC(Cc1ccccc1)C(=O)O (stereo not drawn)
inactive: Potency [1] | Potency [2] | Potency [8] | max response [4] 5.56% | Potency [5] | Potency [6] | Potency [7] | Potency [9] | Potency [10]

CCCCCCCCCCCCCCCCCC(=O)OCCCCCCCCCCCCCC(C)C
inactive: Potency [1] | Potency [2] | outcome [3] | max response [4] 1.07% | Potency [5] | Potency [6] | Potency [7] | Potency [9] | Potency [10]

O=C(O)c1ccc[n+]([O-])c1
inactive: Potency [1] | Potency [2] | outcome [3] | max response [4] 8.34% | Potency [5] | Potency [6] | Potency [7] | Potency [9] | Potency [10]

COc1cccc(OC)c1
inactive: Potency [1] | Potency [2] | outcome [3] | max response [4] 0.816% | Potency [5] | Potency [6] | Potency [7] | Potency [9]

COc1cc(C)cc(O)c1
inactive: Potency [1] | Potency [2] | Potency [8] | Potency [5] | Potency [6] | Potency [7] | Potency [9] | Potency [10]

CCOC(=O)Cn1c(=O)sc2cccc(Cl)c21
inactive: Potency [1] | Potency [2] | Potency [8] | Potency [5] | Potency [6] | Potency [7] | Potency [9] | Potency [10]

NCC[C@H](O)C(=O)N[C@@H]1C[C@H](N)[C@@H](O[C@H]2O[C@H](CN)[C@@H](O)[C@H](O)[C@H]2O)[C@H](O)[C@H]1O[C@H]1O[C@H](CO)[C@@H](O)[C@H](N)[C@H]1O
inactive: activity change, negative = cytotoxic [1] -0.912% [at 0.29 µM] | cytotoxicity increase [2] -3.46% [at 0.29 µM] | viability change, negative = cytotoxic [3] -0.5% [at 0.29 µM] | max response [4] 5.14% | activity change [5] 2.36% [at 0.29 µM, stronger effect = higher value] | cytotoxicity increase [6] -3.16% [at 0.29 µM] | activity change, negative = cytotoxic [7] -1.54% [at 0.29 µM] | cytotoxicity [9] -1.2% [at 0.29 µM] | cytotoxicity increase [10] -4.11% [at 0.29 µM]

C1=C\CC/C=C\CC/C=C\CC/1
inactive: Potency [1] | Potency [2] | outcome [3] | max response [4] 24.2% | Potency [5] | Potency [6] | Potency [7] | Potency [9] | Potency [10]

CCCCCOC(=O)Nc1nc(=O)n([C@@H]2O[C@H](C)[C@@H](O)[C@H]2O)cc1F
inactive: Potency [1] | Potency [2] | outcome [3] | max response [4] 7% | Potency [5] | Potency [6] | Potency [7] | Potency [9] | Potency [10]

C1COCCO1
inactive: Potency [1] | Potency [2] | outcome [3] | max response [4] 4.29% | Potency [5] | Potency [6] | Potency [7] | Potency [9] | Potency [10]

C[N+](C)(C)CC[N+]1(C)Cc2c(Cl)c(Cl)c(Cl)c(Cl)c2C1
active: Potency [1] 23.9 µM
inactive: Potency [2] | Potency [8] | max response [4] 7.36% | Potency [5] | Potency [6] | Potency [9] | Potency [10]

CCC(=O)c1cccc(Cl)c1
inactive: Potency [1] | Potency [2] | Potency [8] | max response [4] 3.96% | Potency [5] | Potency [6] | Potency [7] | Potency [9] | Potency [10]

Oc1cc(O)c2c(c1)O[C@H](c1ccc(O)c(O)c1)[C@H](O)C2
inactive: Potency [1] | Potency [2] | outcome [3] | max response [4] 0.448% | Potency [5] | Potency [6] | Potency [7] | Potency [9]

C1C2OC2C2C1C1CC2C2OC12 (stereo not drawn)
inactive: Potency [1] | Potency [2] | outcome [3] | max response [4] 2.43% | Potency [5] | Potency [6] | Potency [7] | Potency [9]

CCn1cc(C(=O)O)c(=O)c2cc(F)c(N3CCN(C)CC3)cc21
inactive: activity change, negative = cytotoxic [1] 1.6% [at 15.8 µM] | cytotoxicity increase [2] -12.2% [at 15.8 µM] | viability change, negative = cytotoxic [3] 2.21% [at 15.8 µM] | max response [4] -1.49% | activity change [5] -4.84% [at 15.8 µM, stronger effect = higher value] | cytotoxicity increase [6] -8.46% [at 15.8 µM] | activity change, negative = cytotoxic [7] 1.05% [at 15.8 µM] | cytotoxicity [9] -13.3% [at 15.8 µM] | cytotoxicity increase [10] -14.4% [at 15.8 µM]

Fc1ccccc1-c1ccccc1
inactive: Potency [1] | outcome [3] | max response [4] -21.5% | Potency [6] | Potency [7] | Potency [9]

[O-][N+](=Nc1ccccc1)c1ccccc1
inactive: Potency [1] | Potency [8] | outcome [3] | max response [4] -1.34% | Potency [6] | Potency [7] | Potency [9]
